These results are taken from publication PMC11062922 (Nature Chemical Biology, 2023).

Where two headings read alike, the source gives them in different places.

Holding throughout (design): species or system human, MV4-11 + K-562 + COLO205 + SK-N-BE2 + OVCAR-8
One assay relates to CDK10. Conditions: read-out: apparent Kd; compound concentrations:100 nM and 1000 nM (sheet 'Samples'); n = 1.
The test system of the next assay is GSK3A. To be noted: read-out: apparent Kd; compound concentrations:100 nM and 1000 nM (sheet 'Samples'); n = 1.
Another assay concerns GSK3B. Conditions: read-out: apparent Kd; compound concentrations:100 nM and 1000 nM (sheet 'Samples'); n = 1.
In the next assay the test system is ILK. Conditions: read-out: apparent Kd; compound concentrations:100 nM and 1000 nM (sheet 'Samples'); n = 1.
For another assay, the system named is PKN1. To be noted: read-out: apparent Kd; compound concentrations:100 nM and 1000 nM (sheet 'Samples'); n = 1.
The subject of the next assay is PRKCB. Conditions: read-out: apparent Kd; compound concentrations: 100 nM and 1000 nM (sheet 'Samples'), CATDS: 0.15520106797875899; n = 1.
The subject of another assay is PRKCI. To be noted: read-out: apparent Kd; compound concentrations:100 nM and 1000 nM (sheet 'Samples'); n = 1.
The test system of the next assay is RPS6KA6. To be noted: read-out: apparent Kd; compound concentrations:100 nM and 1000 nM (sheet 'Samples'); n = 1.
The subject of another assay is RPS6KB1. To be noted: read-out: apparent Kd; compound concentrations:100 nM and 1000 nM (sheet 'Samples'); n = 1.
The test system of the next assay is CDC42. Conditions: read-out: apparent Kd; compound concentrations: 100 nM and 1000 nM (sheet 'Samples'), CATDS: 8.3198711436125394E-2; n = 1.
The subject of another assay is CSNK1A1. To be noted: read-out: apparent Kd; compound concentrations: 100 nM and 1000 nM (sheet 'Samples'), CATDS: 8.7123517988238197E-2; n = 1.
The test system of the next assay is CSNK1D. To be noted: read-out: apparent Kd; compound concentrations: 100 nM and 1000 nM (sheet 'Samples'), CATDS: 0.37273157205877999; n = 1.
A further assay relates to CSNK1E. To be noted: read-out: apparent Kd; compound concentrations: 100 nM and 1000 nM (sheet 'Samples'), CATDS: 0.16724223379061501; n = 1.
Another assay has as its system MAPK10. To be noted: read-out: apparent Kd; compound concentrations: 100 nM and 1000 nM (sheet 'Samples'), CATDS: 0.11305020597261101; n = 1.
The subject of another assay is MAPK14. To be noted: read-out: apparent Kd; compound concentrations: 100 nM and 1000 nM (sheet 'Samples'), CATDS: 9.3591045937798004E-2; n = 1.
Another assay relates to MAPK9. To be noted: read-out: apparent Kd; compound concentrations: 100 nM and 1000 nM (sheet 'Samples'), CATDS: 8.8395799729483998E-2; n = 1.
A further assay concerns MAPKAPK2. Conditions: read-out: apparent Kd; compound concentrations: 100 nM and 1000 nM (sheet 'Samples'), CATDS: 0.13823017842708299; n = 1.
Another assay relates to RIPK2. Conditions: read-out: apparent Kd; compound concentrations: 100 nM and 1000 nM (sheet 'Samples'), CATDS: 9.29117270749487E-2; n = 1.
Another assay deals with CDK16. Conditions: read-out: apparent Kd, n = 1.
Another assay has as its system CDK2. To be noted: read-out: apparent Kd, n = 1.
The test system of a further assay is NUAK1. Conditions: read-out: apparent Kd; compound concentrations: 100 nM and 1000 nM (sheet 'Samples'), CATDS: 0.20890182477098199; n = 1.
The next assay has as its system NUAK2. To be noted: read-out: apparent Kd; compound concentrations: 100 nM and 1000 nM (sheet 'Samples'), CATDS: 0.14838950263404099; n = 1.
In the next assay the test system is STK3. Conditions: read-out: apparent Kd; compound concentrations: 100 nM and 1000 nM (sheet 'Samples'), CATDS: 0.13207546439769999; n = 1.
The subject of the next assay is STK4. To be noted: read-out: apparent Kd; compound concentrations: 100 nM and 1000 nM (sheet 'Samples'), CATDS: 0.136772712102746; n = 1.
In a further assay the test system is CDK17. To be noted: read-out: apparent Kd; compound concentrations:100 nM and 1000 nM (sheet 'Samples'); n = 1.
In a further assay the test system is CDK6. Conditions: read-out: apparent Kd; compound concentrations:100 nM and 1000 nM (sheet 'Samples'); n = 1.
The test system of another assay is ICK. To be noted: read-out: apparent Kd; compound concentrations:100 nM and 1000 nM (sheet 'Samples'); n = 1.
A further assay concerns NNT. Conditions: read-out: apparent Kd; compound concentrations:100 nM and 1000 nM (sheet 'Samples'); n = 1.
Another assay deals with CDK4. Conditions: read-out: apparent Kd; compound concentrations: 100 nM and 1000 nM (sheet 'Samples'), CATDS: 0.32683838675566101; n = 1.
For the next assay, the system named is MAP2K2. Conditions: read-out: apparent Kd; compound concentrations: 100 nM and 1000 nM (sheet 'Samples'), CATDS: 0.35471612701675298; n = 1.
The subject of a further assay is PDGFRB. Conditions: read-out: apparent Kd; compound concentrations: 100 nM and 1000 nM (sheet 'Samples'), CATDS: 0.32038670462926999; n = 1.
Where [1] appears, read: compound concentrations:100 nM and 1000 nM (sheet 'Samples').

`CN1C[C@@H]2Cn3c(c(C4=C(c5cn(C)c6ccccc56)C(=O)NC4=O)c4ccccc43)C[C@H]2C1.Cl` [RO0320557-001]: the potency estimated from few doses in the assay with CDK10 is 1200 nM; with GSK3A it was 53.4 nM; in the assay on GSK3B, 41.5 nM; in the assay on ILK, 2350 nM; in the assay on PKN1, 2490 nM; with PRKCB, 20.3 nM. The values for the potency estimated from few doses with PRKCI, in the assay with RPS6KA6 and in the assay on RPS6KB1 were 1930 nM, 386 nM and 104 nM, respectively.

For `Fc1ccc(-c2nc3n(c2-c2ccncc2)CCS3)cc1` [GI98581X], the potency estimated from few doses was 1530 nM in the assay with CDC42; 1320 nM in the assay with CSNK1A1; 87.9 nM with CSNK1D; 304 nM in the assay on CSNK1E; 666 nM in the assay with MAPK10; 1070 nM in the assay on MAPK14. Further, the potency estimated from few doses is 1260 nM in the assay with MAPK9, 435 nM in the assay on MAPKAPK2 and 1090 nM in the assay with RIPK2.

For the molecule `CC(C)=Cc1cccc2c1/C(=N/Nc1ccc(S(N)(=O)=O)cc1)C(=O)N2` [GW396574X], the potency estimated from few doses is 778 nM in the assay on CDK16 (compound concentrations: 100 nM and 1000 nM (sheet 'Samples'), CATDS: 0.172165115049177); 366 nM in the assay with CDK2 (compound concentrations: 100 nM and 1000 nM (sheet 'Samples'), CATDS: 0.26435202316191703); 539 nM with NUAK1; 1080 nM with NUAK2; 1470 nM in the assay on STK3; 1330 nM with STK4.

As to `CS(=O)(=O)N1CCC(Nc2ncc(C(=O)c3c(F)cccc3F)c(N)n2)CC1` [RO4930481-000], the potency estimated from few doses with CDK16 (setting [1]) is 1350 nM; in the assay with CDK17, 1470 nM; in the assay with CDK2 (setting [1]), 1000 nM; in the assay with CDK6, 1750 nM; in the assay with ICK, 1260 nM; with NNT, 1110 nM.

Take `COc1cc2ncn(-c3cc(OCc4ccccc4C(F)(F)F)c(C(=O)N(C)C)s3)c2cc1OC` [GSK1030062A]: the potency estimated from few doses with CDK4 is 2020 nM; in the assay with MAP2K2, 1720 nM; in the assay with PDGFRB it was 2110 nM.
